# Laboratory results as given in PubChem BioAssay AID2763 (National Center for Advancing Translational Sciences (NCATS), 2010).
# Inconclusive results are not listed. Active and inactive are the calls of the source. Calls follow the shape of the dose curve; as a rule, active = well fitted inhibition curve with a large enough effect; inconclusive = small, poorly fitted or top-dose-only effect, or effect the other way; inactive = no such curve, though single readings can be large or run the other way.
# Assay: Concentration response confirmation VP16 counterscreen for inhibitors of ROR gamma transcriptional activity; also: nearly all actives have a fitted effect of over 70% in size
# Source text: NIH Molecular Libraries Probe Production Network [MLPCN] NIH Chemical Genomics Center [NCGC] MLPCN Grant: R03 DA026211-01 Assay Provider: Dan Littman, New York University Assay Overview: The retinoic acid-related orphan receptor (ROR) gamma is a transcription factor that has a central role in the differentiation of Th17 cells, a subset of T helper cells that secrete the inflammatory cytokines IL-17, IL-17F, and IL-22. Th17 cells have been implicated in graft versus host disease, autoimmune disease and asthma. ROR gamma is induced in naive T helper cells in the presence of TGF-beta combined with IL-6, IL-21, or IL-23, and thereafter directs the expression of the Th17 lineage cytokines. To identify nonspecific inhibitors, a Drosophila Schneider cell line was stably transfected with two vectors: a gene expressing a fusion of the Gal4 DNA binding domain and the transactivation domain of the viral transcription factor VP16, under the control of the metallothionine promoter and a Photinus luciferase reporter regulated by the Gal4 binding site enhancer, UAS. […] Small molecule inhibitors that inhibit components common to the RORgt and VP16 assays, such as the Gal4 DNA binding domain or the UAS luciferase reporter, will be active in both assays and thus scored as nonspecific.
# Assay Protocol Summary: For screening, 600 cells in 4 uL/well were dispensed into white solid 1536-well plates (Grenier) using a solenoid-based dispenser. Following transfer of 23 nL compound or DMSO vehicle by a pin tool, the plates were incubated 1 hr at ambient temperature, and 1 uL/well copper sulfate (700 uM final concentration) was added. The plates were centrifuged 15 s at 1000 RPM and incubated 20 hr at ambient temperature. After addition of 1.5 uL Photinus luciferase detection reagent, the plates were incubated 10 min at ambient temperature and then read by an ViewLux (Perkin Elmer) to detect luminescence.
# Potency is read from the fitted curve at half-maximal effect.
row,Structure (SMILES),Potency
1,CCCCNS(=O)(=O)c1ccc(OCC(=O)N2CCN(Cc3ccc4c(c3)OCO4)CC2)cc1,22.3 µM (active)
2,O=C(Nc1ncc(Cc2ccccc2)s1)C1=NCCN1,19.9 µM (active)
3,Cc1cc(S(=O)(=O)NC(C)C)ccc1OCC(=O)N1CCN(Cc2ccc3c(c2)OCO3)CC1,11.2 µM (active)
4,CCCNS(=O)(=O)c1ccc(OCC(=O)N2CCN(Cc3ccc4c(c3)OCO4)CC2)cc1,25 µM (active)
5,COc1cc(C(=O)N/N=C/C23CC[C@@H](O)CC2(O)CC[C@@H]2[C@@H]3CCC3(C)C(C4=CC(=O)OC4)CCC23O)ccc1O (stereo partly drawn),inactive
6,O=C(c1ccco1)c1cn(Cc2ccccc2Cl)c2ccccc12,inactive
7,OC(COCc1ccc(Cl)cc1)CN1CC=C(c2ccccc2)CC1 (stereo not drawn),inactive
8,Cn1ncnc2c(=O)n(C)c(=O)nc1-2,0.445 µM (active)
